High-throughput results deposited in PubChem BioAssay by several laboratories.
The list is not random: actives were taken first. Their share in the collection is about 4.1%.
TROY NFkB inh – inhibitors of TROY-driven NF-kB signaling, primary screen, Q293 LMP1-TROYcd cells, NF-kB luciferase, uHTS. 360,000 compounds, 0.98% hits. Q293 LMP1-TROYcd NF-kB luciferase reporter, 4 h. inhibition, % at 10 µM. AID 1347056, 2019;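 active = compounds whose plate-normalised and pattern-corrected inhibition of the luciferase reporter signal at the single screening dose is 50% or more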
LMP1 NFkB inh – EBV LMP1-driven NF-kappaB luciferase reporter inhibitors, primary screen, cell-based, luminescence, single point | 350,000 compounds, 0.69% hits | LMP1-induced NF-kappaB luciferase reporter cells | AID 504558, 2011 | inhibition, % at 12.5 µM; in the data active = inhibition above about 41%; inconclusive = no clear call, values can overlap the other calls
TWEAK Fn14 block – inhibitors of TWEAK-Fn14 signaling, primary screen, luciferase reporter cells, uHTS. 360,000 compounds, 2% hits. TWEAK-stimulated Fn14 reporter cells, luciferase luminescence, 8 h. inhibition, % at 10 µM; in the data active = inhibition above about 50%
Peg3 promoter – Peg3 promoter-driven luciferase inhibitors, primary screen, cell-based, HeLa, luciferase luminescence | HeLa PEG-Prom luciferase reporter, overnight | inhibition, % at 20 µM | 360,000 compounds, 1.7% hits;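 active = inhibition of at least 50% at 20 µM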
TRPM1 prom inh – inhibitors of MITF-dependent TRPM1 promoter reporter, primary screen, cell-based, SK-MEL-5, single point, luciferase. SK-MEL-5 TRPM1 promoter luciferase, 24 h. inhibition, % at 12.5 µM. 330,000 compounds, 0.83% hits. AID 488899, 2010;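 active = mean inhibition across replicates of 60% or more, whatever share of single replicates reaches that level; inconclusive = some that reach 60%, reason not given; inactive = mean inhibition across replicates below 60%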
Shn3 inh set2 – reduction of Shn3 3'UTR firefly luciferase signal, primary screen, Schnurri-3 inhibitor project, cell-based, Clone20 osteoblasts, set 2; 360,000 compounds, 0.52% hits; inhibition, % at 12.5 µM; Clone20 osteoblast Shn3 3'UTR firefly luciferase, 24 h;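 active = mean inhibition of at least 75% with every replicate also reaching 75%; inconclusive = mean inhibition at least 75% but some replicate below; inactive = mean inhibition below 75%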
A number is an active result; – = inactive; ? = inconclusive; · = no result given.

SMILES	TROY NFkB inh	LMP1 NFkB inh	TWEAK Fn14 block	Peg3 promoter	TRPM1 prom inh	Shn3 inh set2
CC(=O)N(C1=C(N)C(=O)c2ccccc2C1=O)c1ccccc1	–	–	–	–	65	–
CN(CC(=O)Nc1ccc(F)cc1)C(=O)c1ccc(-c2ccc(F)cc2)o1	–	–	–	–	·	–
COc1ccc(N2N=NN(C(C)C)C2=C(Cl)c2nnnn2-c2ccc(OC)cc2)cc1	–	85	–	–	–	–
OCC1(Cc2cccc(C(F)(F)F)c2)CCN(Cc2cc(F)cc(F)c2)CC1	–	–	–	–	–	–
O=C(Nc1nc2ccccc2[nH]1)c1ccc(F)cc1	–	–	69	–	–	–
Cc1ccc(C(=O)N2CCC(C(=O)c3c(C)cc(C)cc3C)CC2)cc1	–	–	–	–	–	–
C=CS(=O)(=O)N(Cc1ccccc1Br)[C@H](CO)CC(C)C	–	–	–	56	–	–
CCOc1ccc(C(=O)COC(=O)CNC(=O)C2CCCCC2)cc1	–	–	–	–	–	–
COc1cc(C(=O)NC(C)CCn2cccn2)ccc1OC1CCN(C(C)=O)CC1 (stereo not drawn)	–	–	–	–	–	–
O=S(=O)(Nc1cccc(S(=O)(=O)N2CCCC2)c1)c1ccccc1F	–	–	–	–	–	–
CCOc1ccc(S(=O)(=O)NC(C)C(=O)NCc2ccc3c(c2)OCO3)cc1 (stereo not drawn)	–	–	–	–	–	–
COC(=O)c1ccc2c(c1)C(C)(C)C(/C=C/c1ccccc1O)=[N+]2C	–	–	87	105	105	97
Cc1cc(N2CCN(c3nc(-c4ccccc4)cs3)CC2)c2ccccc2n1	–	–	66	–	–	–
COc1ccccc1CC(=O)N1CCN(C(=O)c2ccco2)CC1	–	–	–	–	–	–
O=C(/C=C/c1ccc(O)c(O)c1)c1ccccc1O	–	–	–	–	–	–
CCOc1ccc(-c2ccc(SCC)nn2)cc1	–	–	64	–	–	–
CNC(=O)c1cc2c(-c3ccccc3)nn(C)c2s1	–	–	–	–	–	–
CC(C)CC1NC(=O)N(CC(=O)Nc2ccc(OCc3ccccc3)cc2)C1=O (stereo not drawn)	–	–	–	–	–	–
CCOC(=O)c1c(-c2ccccc2)oc2ccc(O)c(CN3CCN(C)CC3)c12	–	–	–	53.7	–	–
Cc1onc(-c2ccccc2)c1C(=O)N/N=C/c1c(F)cccc1Cl	–	–	–	–	–	–
O=C(Nc1ccccc1NC(=O)c1c(F)c(F)c(F)c(F)c1F)c1c(F)c(F)c(F)c(F)c1F	–	–	–	68	–	–
Cc1ccccc1NC(=O)Cc1nnc(SCC(=O)NC2CCCC2)n1C	–	–	–	–	–	–
N/C(=N\OC(=O)Cc1cccc2ccccc12)c1ccccn1	–	–	–	–	–	–
O=[N+]([O-])c1cc(S(=O)(=O)N2CCCC2)ccc1N/N=C1/CCCc2ccccc21	–	–	63.5	–	–	–
CCNC(=O)Cn1cc(C(F)(F)F)cc(Cl)c1=O	–	–	–	–	–	–
SMILES	TROY NFkB inh	LMP1 NFkB inh	TWEAK Fn14 block	Peg3 promoter	TRPM1 prom inh	Shn3 inh set2
CC(=O)Nc1ccc(S(=O)(=O)NCC(=O)NCCCc2ccccc2)cc1	–	–	51	–	–	–
Cc1sc(NC(=O)c2ccco2)nc1-c1ccc2c(c1)CC(C)N2C(=O)C1CC1 (stereo not drawn)	–	43	–	55	–	–
O=C1CC2(CCN(C(=O)COc3ccccc3F)CC2)Oc2ccccc21	–	–	–	–	–	–
N=c1c(C(=O)NCCc2ccccc2)cc2c(=O)n3ccccc3nc2n1Cc1ccco1	–	–	75	–	–	–
CCCCc1c(-c2ccccc2OC)ncn1CCc1ccccc1OC	54.9	·	–	·	·	·
O=C1NC(Cc2ccc(O)cc2)c2nc3cc(F)ccc3c(=O)n2-c2cc3ccccc3cc21 (stereo not drawn)	–	–	–	–	·	–
